Measurements reported in PubChem BioAssay (Tox21).
Records with an inconclusive call do not appear. Calls of active or inactive are those of the source. Unless noted, calls come from the whole dose curve; as a rule, active = well fitted curve in the direction sought with a large enough effect in the repeat runs; inconclusive = weak or mixed curves; inactive = no such curve, though single readings can be large; an effect the other way counts as inactive or inconclusive.

What was measured:
[1] = qHTS assay to identify small molecule antagonists of the estrogen receptor alpha (ER-alpha) signaling pathway using the BG1 cell line in the presence of 0.1 nM 17-beta-estradiol - cell viability counter screen (AID 1259241); note: nearly all actives have a fitted effect of over 40% in size
In short: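 VM7Luc4E2 cells (endogenous ER-alpha, 4×ERE-luciferase), hormone-starved 5 days in charcoal-stripped FBS, were treated with compounds plus 0.1 nM 17beta-estradiol for 22 hr at 37C; viability read in same wells as CellTiter-Fluor live-cell protease fluorescence.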

[2] = qHTS assay to identify small molecule antagonists of the androgen receptor (AR) signaling pathway using the MDA cell line in the presence of 0.5 nM R1881 - cell viability counter screen (AID 1259242); note: nearly all actives have a fitted effect of over 45% in size
In short: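 Concentration-response screen of compounds for toxicity in MDA-kb2 reporter cells: 16 hr at 37C with 0.5 nM R1881, endpoint live-cell protease fluorescence measured in the reporter wells.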

[3] = molecular target: Estrogen receptor (Homo sapiens) (UniProt P03372); assay: qHTS assay to identify small molecule antagonists of the estrogen receptor alpha (ER-alpha) signaling pathway using the BG1 cell line in the presence of 0.1 nM 17-beta-estradiol (AID 1259244); note: nearly all actives have a fitted effect of over 50% in size
Chain of Estrogen receptor (Homo sapiens) (P03372 whole entry, looked up): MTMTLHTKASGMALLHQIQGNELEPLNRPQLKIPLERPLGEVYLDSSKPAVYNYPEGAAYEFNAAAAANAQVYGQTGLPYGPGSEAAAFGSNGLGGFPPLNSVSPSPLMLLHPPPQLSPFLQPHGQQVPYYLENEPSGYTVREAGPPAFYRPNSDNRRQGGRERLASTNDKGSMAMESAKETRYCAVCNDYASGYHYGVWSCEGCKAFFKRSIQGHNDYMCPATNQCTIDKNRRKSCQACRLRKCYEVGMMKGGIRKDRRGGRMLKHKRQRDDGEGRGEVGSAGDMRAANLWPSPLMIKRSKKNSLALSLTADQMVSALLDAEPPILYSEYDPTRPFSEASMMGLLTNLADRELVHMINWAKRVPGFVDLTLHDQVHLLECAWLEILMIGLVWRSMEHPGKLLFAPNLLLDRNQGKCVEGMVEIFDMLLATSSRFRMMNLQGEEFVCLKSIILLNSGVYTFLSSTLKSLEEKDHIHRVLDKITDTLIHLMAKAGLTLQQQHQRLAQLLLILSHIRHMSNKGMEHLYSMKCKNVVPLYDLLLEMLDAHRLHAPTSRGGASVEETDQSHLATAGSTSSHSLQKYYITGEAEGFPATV
In short: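 Compounds were tested against 0.1 nM (final) 17beta-estradiol in VM7Luc4E2 cells, which express full-length ER-alpha and an ERE-luciferase reporter; luminescence was recorded following 22 h exposure.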

[4] = qHTS assay to identify small molecule HDAC inhibitors (AID 1259364);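 note: wild-type HCT-116 cells with endogenous class I/II HDAC activity; top concentration of the series differs between compounds; nearly all actives have a fitted effect of over 45% in size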
In short: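 Screening used wild-type human colon HCT-116 cells incubated overnight, dosed with compounds for 2 hours, and assayed with a homogeneous luminogenic HDAC I/II reagent for 30 minutes at room temperature.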

[5] = qHTS assay to identify small molecule HDAC inhibitors - cell viability counter screen (AID 1259365); note: series mostly up to about 92 µM; nearly all actives have a fitted effect of over 50% in size
In short: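 Wild-type HCT-116 cells were seeded at 1,500 per well, incubated overnight at 37 C, then exposed to compounds in DMSO for 2hr. Viability was read by CellTiter-Glo luminescence after 30min at room temperature.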

[6] = qHTS assay to identify small molecule agonists of the sonic hedgehog signaling (Shh) pathway - cell viability counter screen (AID 1259366); note: nearly all actives have a fitted effect of over 50% in size
In short: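 NIH/3T3-derived 3T3 Gli1-Luc cells (stable Gli1-responsive firefly luciferase reporter) were seeded, rested 4 hr at 37 C/5% CO2, then exposed to compounds in DMSO for 24 hr; viability was read by CellTiter-Fluor fluorescence in the same wells.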

[7] = qHTS assay to identify small molecule antagonists of the sonic hedgehog signaling (Shh) pathway - cell viability counter screen (AID 1259367); note: nearly all actives have a fitted effect of over 55% in size
In short: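 Conditioned medium drove Shh signaling in 3T3 Gli1-Luc cells exposed to compounds at 37C and 5% CO2. Viability was determined from CellTiter-Fluor fluorescence, with reagent incubated 1 hr after 23 hr of treatment.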

[8] = qHTS assay to identify small molecule agonists of the sonic hedgehog signaling (Shh) pathway (AID 1259368; calls by dose curve; note: series mostly up to about 92 µM; nearly all actives have a fitted effect of over 15% in size)
In short: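 Hedgehog pathway agonism scored by increased firefly luciferase luminescence in 3T3Gli1-Luc cells treated 24 hr at 37 C; detection used a 30 min room-temperature reagent incubation.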

[9] = qHTS assay to identify small molecule antagonists of the sonic hedgehog signaling (Shh) pathway (AID 1259369; calls by dose curve; note: nearly all actives have a fitted effect of over 45% in size)
In short: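 NIH/3T3 stable Gli1-Luc clone, 2,000 cells/well, 4hr settle; cpd + conditioned medium 24hr; Luc reagent 30min RT; luminescence.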

[10] = molecular target: Estrogen receptor beta (Homo sapiens) (UniProt Q92731); assay: qHTS assay to identify small molecule agonists of the estrogen receptor beta (ER-beta) signaling pathway (AID 1259377; active = well fitted activation curve with a large enough effect in the signal ratio in the repeat runs, not every such curve was filed as active; the % refers to the signal ratio)
Chain of Estrogen receptor beta (Homo sapiens) (Q92731 whole entry, looked up): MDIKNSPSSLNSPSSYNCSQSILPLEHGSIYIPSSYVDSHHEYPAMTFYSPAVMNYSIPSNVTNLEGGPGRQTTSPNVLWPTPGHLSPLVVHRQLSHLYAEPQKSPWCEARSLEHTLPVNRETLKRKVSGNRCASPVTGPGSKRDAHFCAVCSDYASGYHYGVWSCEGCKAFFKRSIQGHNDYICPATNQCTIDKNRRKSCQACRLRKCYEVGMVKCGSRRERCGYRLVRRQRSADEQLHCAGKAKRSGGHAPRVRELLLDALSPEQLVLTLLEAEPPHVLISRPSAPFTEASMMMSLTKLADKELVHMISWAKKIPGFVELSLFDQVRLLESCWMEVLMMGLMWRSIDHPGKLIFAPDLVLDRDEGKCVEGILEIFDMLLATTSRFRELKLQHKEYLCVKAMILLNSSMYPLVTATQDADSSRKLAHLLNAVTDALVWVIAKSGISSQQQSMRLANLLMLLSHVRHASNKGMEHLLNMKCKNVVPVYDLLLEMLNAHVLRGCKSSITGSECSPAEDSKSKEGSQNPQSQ
In short: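 ER-beta-UAS-bla HEK293T (GripTite) cells carrying a UAS-driven beta-lactamase reporter, in medium with 2% charcoal-stripped FBS, were exposed to compounds for 16 hr at 37C; LiveBLAzer B/G FRET substrate was then added and fluorescence read after 2 hours at room temperature.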

[11] = molecular target: Estrogen receptor beta (Homo sapiens) (UniProt Q92731); assay: qHTS assay to identify small molecule antagonists of the estrogen receptor beta (ER-beta) signaling pathway (AID 1259378; active = well fitted inhibition curve with a large enough effect in the signal ratio in the repeat runs, not every such curve was filed as active; the % refers to the signal ratio)
In short: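 ER-beta-UAS-bla HEK293T (GripTite) cells in 2% charcoal-stripped FBS medium were preincubated 6 hr at 37C, dosed with compound, then stimulated with 1 nM E2 (final) for 16 hr; beta-lactamase reporter read by B/G FRET fluorescence after 2 hr substrate loading.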

[12] = qHTS assay to identify small molecule agonists of the androgen receptor (AR) signaling pathway in the presence of an antagonist - cell viability counter screen (AID 1259379);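 note: MDA-kb2 human breast cancer cells carrying an MMTV luciferase reporter; series mostly up to about 92 µM; nearly all actives have a fitted effect of over 25% in size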
In short: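 MDA-kb2 viability measured by CellTiter-Fluor fluorescence in the same wells as the luciferase signal; nilutamide 3.0uM final; 15-point compound titration; 16 hr at 37C.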

[13] = qHTS assay to identify small molecule antagonists of the estrogen receptor beta (ER-beta) signaling pathway - cell viability counter screen (AID 1259382); note: series mostly up to about 92 µM; nearly all actives have a fitted effect of over 55% in size
In short: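 Readout: luminescence, CellTiter-Glo, same wells as bla assay. System: ER-beta-UAS-bla GripTite HEK293T, 2% charcoal-stripped FBS. Exposure: compounds plus 1nM 17-beta-estradiol, 16 hr, 37C.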

[14] = molecular target: Estrogen receptor (Homo sapiens) (UniProt P03372); assay: qHTS assay to identify small molecule agonists of the estrogen receptor alpha (ER-alpha) signaling pathway in the presence of an antagonist (AID 1259383; calls by dose curve; note: top concentration of the series differs between compounds; nearly all actives have a fitted effect of over 15% in size)
In short: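 Quantitative HTS confirmation: compounds titrated at 15 concentrations onto estrogen-deprived VM7Luc4E2 cells carrying a four-ERE luciferase construct, with ICI-182,780 present at 10.0nM final. Signal is luminescence after 22hr exposure.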

[15] = qHTS assay to identify small molecule agonists or antagonists of the thyroid stimulating hormone receptor (TSHR) signaling pathway - wild type cell line counter screen (AID 1259384; calls by dose curve)
In short: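 Wild-type HEK293 cells were plated 18 h at 37 C/5% CO2, pin-dosed with compound plus Ro20-1724 medium, held 30 min at room temperature, then given cAMP-d2 and anti-cAMP-cryptate; fluorescence was read after 1 h. Fifteen concentrations, triplicate.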

[16] = molecular target: Thyrotropin receptor (Homo sapiens) (UniProt P16473); assay: qHTS assay to identify small molecule antagonists of the thyroid stimulating hormone receptor (TSHR) signaling pathway (AID 1259385; calls by dose curve; note: nearly all actives have a fitted effect of over 20% in size)
Chain of Thyrotropin receptor (Homo sapiens) (P16473 whole entry, looked up): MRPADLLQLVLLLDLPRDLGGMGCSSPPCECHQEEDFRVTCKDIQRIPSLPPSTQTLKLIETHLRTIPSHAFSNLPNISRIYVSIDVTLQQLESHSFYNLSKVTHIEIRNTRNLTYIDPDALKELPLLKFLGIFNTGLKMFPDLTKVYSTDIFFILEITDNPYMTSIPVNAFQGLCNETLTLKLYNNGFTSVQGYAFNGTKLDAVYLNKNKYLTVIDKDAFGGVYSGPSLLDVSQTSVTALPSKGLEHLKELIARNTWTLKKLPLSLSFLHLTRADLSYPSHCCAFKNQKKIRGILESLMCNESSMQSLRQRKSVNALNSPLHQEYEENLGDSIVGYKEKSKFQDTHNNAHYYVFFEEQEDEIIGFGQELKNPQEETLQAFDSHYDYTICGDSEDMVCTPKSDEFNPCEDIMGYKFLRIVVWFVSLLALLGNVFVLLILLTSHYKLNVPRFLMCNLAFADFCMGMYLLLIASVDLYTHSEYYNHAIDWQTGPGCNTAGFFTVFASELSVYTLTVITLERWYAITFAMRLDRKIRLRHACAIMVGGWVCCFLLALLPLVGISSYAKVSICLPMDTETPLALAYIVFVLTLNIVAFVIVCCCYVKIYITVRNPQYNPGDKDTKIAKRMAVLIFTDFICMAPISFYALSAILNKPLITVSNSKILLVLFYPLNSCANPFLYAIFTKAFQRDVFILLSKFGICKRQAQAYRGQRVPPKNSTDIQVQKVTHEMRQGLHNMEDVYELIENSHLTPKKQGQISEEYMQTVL
In short: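 TSHR-HEK293 cells were plated and held 18 h at 37C/5% CO2, then given compound plus Ro20-1724 and stimulated with TSH at 1.5 ng/mL final. After 30 min at room temperature, cAMP was detected with cAMP-d2/anti-cAMP-cryptate (1 h) by fluorescence.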

[17] = qHTS assay to identify small molecule agonists of the estrogen receptor beta (ER-beta) signaling pathway - cell viability counter screen (AID 1259380); note: nearly all actives have a fitted effect of over 30% in size
In short: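 Measured: luminescence from CellTiter-Glo after 30 min at room temperature, added to wells already read for the LiveBLAzer FRET reporter (2 hr substrate); ER-beta-UAS-bla HEK293T cells had 16 hr compound treatment at 37C, 5% CO2.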

[18] = molecular target: Androgen receptor (Homo sapiens) (UniProt P10275); assay: qHTS assay to identify small molecule agonists of the androgen receptor (AR) signaling pathway in the presence of an antagonist (AID 1259381; calls by dose curve; note: nearly all actives have a fitted effect of over 15% in size)
Chain of Androgen receptor (Homo sapiens) (P10275 whole entry, looked up): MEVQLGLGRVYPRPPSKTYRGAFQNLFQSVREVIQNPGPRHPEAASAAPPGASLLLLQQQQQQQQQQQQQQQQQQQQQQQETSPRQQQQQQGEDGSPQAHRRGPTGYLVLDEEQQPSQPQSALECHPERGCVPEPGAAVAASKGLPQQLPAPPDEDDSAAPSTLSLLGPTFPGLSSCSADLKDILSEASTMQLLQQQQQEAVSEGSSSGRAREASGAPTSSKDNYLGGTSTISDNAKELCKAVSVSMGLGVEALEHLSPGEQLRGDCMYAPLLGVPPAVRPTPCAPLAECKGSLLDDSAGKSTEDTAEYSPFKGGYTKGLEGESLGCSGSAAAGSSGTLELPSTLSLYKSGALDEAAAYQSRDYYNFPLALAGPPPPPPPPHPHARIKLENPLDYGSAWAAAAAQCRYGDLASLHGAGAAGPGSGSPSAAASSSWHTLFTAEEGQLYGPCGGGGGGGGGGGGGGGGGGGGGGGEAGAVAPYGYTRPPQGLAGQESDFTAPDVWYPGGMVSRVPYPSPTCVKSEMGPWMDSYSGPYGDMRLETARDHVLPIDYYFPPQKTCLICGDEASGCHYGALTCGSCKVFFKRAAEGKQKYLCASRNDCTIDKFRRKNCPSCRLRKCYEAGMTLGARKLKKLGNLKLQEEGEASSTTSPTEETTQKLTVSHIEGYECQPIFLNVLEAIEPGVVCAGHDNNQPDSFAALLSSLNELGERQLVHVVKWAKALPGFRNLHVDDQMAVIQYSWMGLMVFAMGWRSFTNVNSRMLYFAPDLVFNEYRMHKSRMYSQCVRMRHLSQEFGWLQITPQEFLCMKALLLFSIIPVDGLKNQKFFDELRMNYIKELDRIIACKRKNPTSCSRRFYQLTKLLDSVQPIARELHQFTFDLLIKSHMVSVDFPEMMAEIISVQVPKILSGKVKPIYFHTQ
In short: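 Luminescent ONE-Glo read, 30min at room temperature, follows 16hr compound exposure (15 concentrations) of MDA-kb2 cells at 37C, 0% CO2, with nilutamide added at 3.0uM final.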

Measured: Potency

CCOc1nc(C(Cl)(Cl)Cl)ns1
not listed: [17] | [18]
inactive: all other assays above

OCCSCSCCO
not listed: [9] | [16] | [18]
inactive: all other assays above

Cc1coc2c1CCC(C)C2 (configuration not stated)
not listed: [18]
inactive: all other assays above

O=S(=O)(O)C(F)(F)C(F)(F)C(F)(F)C(F)(F)C(F)(F)C(F)(F)F
not listed: [10] | [11] | [18]
inactive: all other assays above

NC(=S)C(N)=S
not listed: [10] | [13] | [15] | [16] | [18]
inactive: all other assays above

Oc1c(Cl)cccc1Cl
not listed: [10] | [18]
inactive: all other assays above

O=C(O)c1cccc(Cl)c1
not listed: [18]
inactive: all other assays above

CC(C(O)c1ccccc1)N(C)C/C=C/c1ccccc1 (configuration not stated)
not listed: [9] | [16] | [17]
inactive: all other assays above

COc1cc(OC)nc(NC(=O)NS(=O)(=O)c2ncccc2C(=O)N(C)C)n1
not listed: [10] | [18]
inactive: all other assays above

CNC(=O)Oc1ccccc1C1OCCO1
not listed: [10] | [13] | [15] | [16] | [17]
inactive: all other assays above

O=[N+]([O-])c1cccc2cccnc12
not listed: [10] | [11] | [16] | [18]
inactive: all other assays above

CC(=O)CC(c1ccc(Cl)cc1)c1c(O)c2ccccc2oc1=O (configuration not stated)
not listed: [10] | [13] | [15] | [16] | [18]
inactive: all other assays above

CCOP(=S)(OCC)Oc1cc(-c2ccccc2)on1
not listed: [9] | [13] | [16] | [18]
inactive: all other assays above

N#Cc1c(Cl)cccc1Cl
not listed: [13] | [15] | [16] | [18]
inactive: all other assays above

C[C@]12CC[C@H]3[C@@H](CCC4=CC(=O)CC[C@@]43C)[C@@H]1CC[C@@H]2C(=O)O
not listed: [11]
inactive: all other assays above

NC(=O)O
not listed: [10] | [11] | [18]
inactive: all other assays above

COc1ncc(F)c2nc(S(=O)(=O)Nc3c(F)cccc3F)nn12
not listed: [10]
inactive: all other assays above
